Assays:
Experiment in all cases: SPOT peptide array binding signal intensity (averaged, normalized) (arbitrary units (background-subtracted, floor 0; scale differs between SH3 domains)); higher = stronger binding of the SH3 domain to the peptide
SpBzz1-D2 = biological target: SpBzz1-D2
Outline: (§1)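 SH3 domains from four yeast species were expressed as GST fusions in E. coli BL21(DE3) and purified on glutathione Sepharose. Each was incubated at 10 μg/ml overnight at 4°C in TBS-based blocking buffer on cellulose membranes bearing synthetic 15-mer peptides, in which serines replaced cysteines. Bound protein was detected with anti-GST antibody, an HRP anti-mouse secondary and luminol, then imaged and quantified with Genespotter. The binding signal is the normalized, background-subtracted spot intensity averaged over replicates, in arbitrary units that are not the same from one domain to another.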

SpCyk3 = biological target: SpCyk3
Outline: as §1

SpHof1 = biological target: SpHof1
Outline: as §1

SpHof1-2 = biological target: SpHof1-2
Outline: as §1

SpHof1-3 = biological target: SpHof1-3
Outline: as §1

SpHse1 = biological target: SpHse1
Outline: as §1

SpLsb1 = biological target: SpLsb1
Outline: as §1

SpLsb4 = biological target: SpLsb4
Outline: as §1

SpMyo1 = biological target: SpMyo1
Outline: as §1

SpNbp2 = biological target: SpNbp2
Outline: as §1

SpPex13 = biological target: SpPex13
Outline: as §1

SpRvs167 = biological target: SpRvs167
Outline: as §1

SpSla1-D1-D2 = biological target: SpSla1-D1-D2
Outline: as §1

SpSla1-D3 = biological target: SpSla1-D3
Outline: as §1

AgAbp1 = biological target: AgAbp1
Outline: as §1

AgBbc1 = biological target: AgBbc1
Outline: as §1

AgBem1-D1 = biological target: AgBem1-D1
Outline: as §1

AgBzz1-D1 = biological target: AgBzz1-D1
Outline: as §1

AgBzz1-D2 = biological target: AgBzz1-D2
Outline: as §1

AgCyk3 = biological target: AgCyk3
Outline: as §1

AgFus1 = biological target: AgFus1
Outline: as §1

AgHof1 = biological target: AgHof1
Outline: as §1

AgHse1 = biological target: AgHse1
Outline: as §1

AgLsb1 = biological target: AgLsb1
Outline: as §1

AgLsb4 = biological target: AgLsb4
Outline: as §1

AgMyo5 = biological target: AgMyo5
Outline: as §1

AgNbp2 = biological target: AgNbp2
Outline: as §1

AgRvs167 = biological target: AgRvs167
Outline: as §1

AgSho1 = biological target: AgSho1
Outline: as §1

AgSla1-D1-D2 = biological target: AgSla1-D1-D2
Outline: as §1

AgSla1-D3 = biological target: AgSla1-D3
Outline: as §1

CaAbp1-D1 = biological target: CaAbp1-D1
Outline: as §1

CaAbp1-D2 = biological target: CaAbp1-D2
Outline: as §1

CaBbc1 = biological target: CaBbc1
Outline: as §1

CaBem1-D1 = biological target: CaBem1-D1
Outline: as §1

CaBzz1-D1 = biological target: CaBzz1-D1
Outline: as §1

CaBzz1-D2 = biological target: CaBzz1-D2
Outline: as §1

CaCyk3 = biological target: CaCyk3
Outline: as §1

CaFus1 = biological target: CaFus1
Outline: as §1

CaHof1 = biological target: CaHof1
Outline: as §1

CaHse1 = biological target: CaHse1
Outline: as §1

CaLsb1 = biological target: CaLsb1
Outline: as §1

CaLsb4 = biological target: CaLsb4
Outline: as §1

CaMyo5 = biological target: CaMyo5
Outline: as §1

CaNbp2 = biological target: CaNbp2
Outline: as §1

CaRvs167 = biological target: CaRvs167
Outline: as §1

CaRvs167-3 = biological target: CaRvs167-3
Outline: as §1

CaSho1 = biological target: CaSho1
Outline: as §1

CaSla1-D1-D2 = biological target: CaSla1-D1-D2
Outline: as §1

CaSla1-D3 = biological target: CaSla1-D3
Outline: as §1

ScAbp1 = biological target: ScAbp1
Outline: as §1

ScBbc1 = biological target: ScBbc1
Outline: as §1

ScBem1-D1 = biological target: ScBem1-D1
Outline: as §1

ScBzz1-D1 = biological target: ScBzz1-D1
Outline: as §1

ScBzz1-D2 = biological target: ScBzz1-D2
Outline: as §1

ScCyk3 = biological target: ScCyk3
Outline: as §1

ScFus1 = biological target: ScFus1
Outline: as §1

ScHof1 = biological target: ScHof1
Outline: as §1

ScHse1 = biological target: ScHse1
Outline: as §1

ScLsb1 = biological target: ScLsb1
Outline: as §1

ScLsb2 = biological target: ScLsb2
Outline: as §1

ScLsb3 = biological target: ScLsb3
Outline: as §1

ScLsb4 = biological target: ScLsb4
Outline: as §1

ScMyo3 = biological target: ScMyo3
Outline: as §1

ScMyo5 = biological target: ScMyo5
Outline: as §1

ScNbp2 = biological target: ScNbp2
Outline: as §1

ScPex13 = biological target: ScPex13
Outline: as §1

ScRvs167 = biological target: ScRvs167
Outline: as §1

ScSho1 = biological target: ScSho1
Outline: as §1

ScSla1-D1-D2 = biological target: ScSla1-D1-D2
Outline: as §1

ScSla1-D3 = biological target: ScSla1-D3
Outline: as §1

SpAbp1-D1 = biological target: SpAbp1-D1
Outline: as §1

SpBbc1 = biological target: SpBbc1
Outline: as §1

SpBzz1-D1 = biological target: SpBzz1-D1
Outline: as §1

Binder: PSRRDSLSIPRAVDA
- SPOT peptide array binding signal intensity (SpBzz1-D2): 1.5
- SPOT peptide array binding signal intensity (SpCyk3): 3.5
- SPOT peptide array binding signal intensity (SpHof1): 1.25
- SPOT peptide array binding signal intensity (SpHof1-2): 0.5
- SPOT peptide array binding signal intensity (SpHof1-3): 1
- SPOT peptide array binding signal intensity (SpHse1): 21.2
- SPOT peptide array binding signal intensity (SpLsb1): ≤ 0
- SPOT peptide array binding signal intensity (SpLsb4): ≤ 0
- SPOT peptide array binding signal intensity (SpMyo1): ≤ 0
- SPOT peptide array binding signal intensity (SpNbp2): ≤ 0
- SPOT peptide array binding signal intensity (SpPex13): ≤ 0
- SPOT peptide array binding signal intensity (SpRvs167): 1.33
- SPOT peptide array binding signal intensity (SpSla1-D1-D2): 2
- SPOT peptide array binding signal intensity (SpSla1-D3): 1

Binder: VNFRRIPTGPDSPPT
- SPOT peptide array binding signal intensity (AgAbp1): ≤ 0
- SPOT peptide array binding signal intensity (AgBbc1): 2.5
- SPOT peptide array binding signal intensity (AgBem1-D1): 13
- SPOT peptide array binding signal intensity (AgBzz1-D1): 23
- SPOT peptide array binding signal intensity (AgBzz1-D2): 258
- SPOT peptide array binding signal intensity (AgCyk3): ≤ 0
- SPOT peptide array binding signal intensity (AgFus1): 45
- SPOT peptide array binding signal intensity (AgHof1): 6
- SPOT peptide array binding signal intensity (AgHse1): 132
- SPOT peptide array binding signal intensity (AgLsb1): 0.5
- SPOT peptide array binding signal intensity (AgLsb4): 5
- SPOT peptide array binding signal intensity (AgMyo5): ≤ 0
- SPOT peptide array binding signal intensity (AgNbp2): ≤ 0
- SPOT peptide array binding signal intensity (AgRvs167): 3.17
- SPOT peptide array binding signal intensity (AgSho1): 1
- SPOT peptide array binding signal intensity (AgSla1-D1-D2): ≤ 0
- SPOT peptide array binding signal intensity (AgSla1-D3): 0.5
- SPOT peptide array binding signal intensity (CaAbp1-D1): ≤ 0
- SPOT peptide array binding signal intensity (CaAbp1-D2): ≤ 0
- SPOT peptide array binding signal intensity (CaBbc1): 6.75
- SPOT peptide array binding signal intensity (CaBem1-D1): 6
- SPOT peptide array binding signal intensity (CaBzz1-D1): 41
- SPOT peptide array binding signal intensity (CaBzz1-D2): 16.5
- SPOT peptide array binding signal intensity (CaCyk3): 6
- SPOT peptide array binding signal intensity (CaFus1): 141
- SPOT peptide array binding signal intensity (CaHof1): ≤ 0
- SPOT peptide array binding signal intensity (CaHse1): 3.5
- SPOT peptide array binding signal intensity (CaLsb1): ≤ 0
- SPOT peptide array binding signal intensity (CaLsb4): 18.5
- SPOT peptide array binding signal intensity (CaMyo5): 0.5
- SPOT peptide array binding signal intensity (CaNbp2): 113
- SPOT peptide array binding signal intensity (CaRvs167): 1.33
- SPOT peptide array binding signal intensity (CaRvs167-3): 115
- SPOT peptide array binding signal intensity (CaSho1): 94.5
- SPOT peptide array binding signal intensity (CaSla1-D1-D2): ≤ 0
- SPOT peptide array binding signal intensity (CaSla1-D3): ≤ 0
- SPOT peptide array binding signal intensity (ScAbp1): 4
- SPOT peptide array binding signal intensity (ScBbc1): 2
- SPOT peptide array binding signal intensity (ScBem1-D1): ≤ 0
- SPOT peptide array binding signal intensity (ScBzz1-D1): 6
- SPOT peptide array binding signal intensity (ScBzz1-D2): 8.5
- SPOT peptide array binding signal intensity (ScCyk3): 1.5
- SPOT peptide array binding signal intensity (ScFus1): 30
- SPOT peptide array binding signal intensity (ScHof1): 0.5
- SPOT peptide array binding signal intensity (ScHse1): 278
- SPOT peptide array binding signal intensity (ScLsb1): ≤ 0
- SPOT peptide array binding signal intensity (ScLsb2): ≤ 0
- SPOT peptide array binding signal intensity (ScLsb3): 79
- SPOT peptide array binding signal intensity (ScLsb4): 11
- SPOT peptide array binding signal intensity (ScMyo3): ≤ 0
- SPOT peptide array binding signal intensity (ScMyo5): ≤ 0
- SPOT peptide array binding signal intensity (ScNbp2): 35.5
- SPOT peptide array binding signal intensity (ScPex13): 22.8
- SPOT peptide array binding signal intensity (ScRvs167): 0.167
- SPOT peptide array binding signal intensity (ScSho1): 96.5
- SPOT peptide array binding signal intensity (ScSla1-D1-D2): ≤ 0
- SPOT peptide array binding signal intensity (ScSla1-D3): 2.5
- SPOT peptide array binding signal intensity (SpAbp1-D1): ≤ 0
- SPOT peptide array binding signal intensity (SpBbc1): ≤ 0
- SPOT peptide array binding signal intensity (SpBzz1-D1): 50
- SPOT peptide array binding signal intensity (SpBzz1-D2): 0.25
- SPOT peptide array binding signal intensity (SpCyk3): ≤ 0
- SPOT peptide array binding signal intensity (SpHof1): 178
- SPOT peptide array binding signal intensity (SpHof1-2): 6
- SPOT peptide array binding signal intensity (SpHof1-3): 0.75
- SPOT peptide array binding signal intensity (SpHse1): 192
- SPOT peptide array binding signal intensity (SpLsb1): ≤ 0
- SPOT peptide array binding signal intensity (SpLsb4): 27.5
- SPOT peptide array binding signal intensity (SpMyo1): 2.5
- SPOT peptide array binding signal intensity (SpNbp2): 14.5
- SPOT peptide array binding signal intensity (SpPex13): ≤ 0
- SPOT peptide array binding signal intensity (SpRvs167): 10.7
- SPOT peptide array binding signal intensity (SpSla1-D1-D2): ≤ 0
- SPOT peptide array binding signal intensity (SpSla1-D3): ≤ 0
